Assay results taken from PubChem BioAssay (NCATS).
Inconclusive results are not listed. Activity calls are given as the source filed them. The call rests on the fitted dose curve; in most records, active means well fitted cell-killing curve with a large enough effect; inconclusive means small, poorly fitted or top-dose-only effect, or effect the other way; inactive means no such curve, though single readings can be large or run the other way.

Columns and labels:
[1] = Quantitative High-Throughput drug screen in 47 multiple myeloma cell lines against the NCATS MIPE library collection: MM1S_ATCC cell viability assay (AID 1918980); conditions: MM1S myeloma viability, CellTiter-Glo ATP luminescence, 48 h; further: nearly all actives have a fitted effect of over 45% in size
How it was run: (§1)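 Cells were exposed to library compounds for 48 hours, after which ATP was measured by CellTiter-Glo. Signal was taken as median relative luminescence units.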

[2] = Quantitative High-Throughput drug screen in 47 multiple myeloma cell lines against the NCATS MIPE library collection: MM1R_ATCC cell viability assay (AID 1918981); conditions: MM1R multiple myeloma cells, CellTiter-Glo viability, 48 h; series mostly up to 45.8 µM; further: nearly all actives have a fitted effect of over 35% in size
How it was run: as §1

[3] = Quantitative High-Throughput drug screen in 47 multiple myeloma cell lines against the NCATS MIPE library collection: OCIMY5_PLB cell viability assay (AID 1918988); conditions: OCI-MY5 myeloma viability, ATP luminescence, 48 h; further: nearly all actives have a fitted effect of over 65% in size
How it was run: as §1

[4] = Quantitative High-Throughput drug screen in 47 multiple myeloma cell lines against the NCATS MIPE library collection: SKMM1_PLB cell viability assay (AID 1919863); conditions: SKMM1 myeloma viability, CellTiter-Glo ATP, 48 h; viability: hits give low values; further: nearly all actives have a fitted effect of over 35% in size
How it was run: as §1

[5] = Quantitative High-Throughput drug screen in 47 multiple myeloma cell lines against the NCATS MIPE library collection: LP1_DSMZ cell viability assay (AID 1918982); conditions: LP1 myeloma viability, CellTiter-Glo ATP luminescence, 48 h; series mostly up to 45.8 µM; further: nearly all actives have a fitted effect of over 35% in size
Excerpt: (§2) PI: Beverly A. Mock Ph.D.
(§3) Laboratory of Cancer Biology and Genetics,
(§4) Center for Cancer Research, National Cancer Institute,
(§5) National Institute of Health, Bethesda, Maryland
(§6) Drug resistance and disease progression are common in multiple myeloma (MM) patients, underscoring the need for new therapeutic combinations. […] We hypothesized that effective combinations would reduce MYC expression and enhance p16 activity. […] These preclinical data identify potentially useful drug combinations for evaluation in drug-resistant MM and reveal potential mechanisms of combined drug sensitivity.
(§7) Described herein is the primary MIPE qHTS used to cherrypick compounds. Validated compounds were then further tested for potential synergistic activiy.
(§8) [1] Peat TJ, Gaikwad SM, Dubois W, Gyabaah-Kessie N, Zhang S, Gorjifard S, Phyo Z, Andres M, Hughitt VK, Simpson RM, Miller MA, Girvin AT, Taylor A, Williams D, D'Antonio N, Zhang Y, Rajagopalan A, Flietner E, Wilson K, Zhang X, Shinn P, Klumpp-Thomas C, McKnight C, Itkin Z, Chen L, Kazandijian D, Zhang J, Michalowski AM, Simmons JK, Keats J, Thomas CJ, Mock BA. Drug combinations identified by high-throughput screening promote cell cycle transition and upregulate Smad pathways in myeloma. Cancer Lett. 2023 Aug 1;568:216284. doi: 10.1016/j.canlet.2023.216284. Epub 2023 Jun 24. PMID: 37356470; PMCID: PMC10408729.
(§9) SEQUENCE No. (e.g., 1, 2, 3, etc.); […] (e.g., Cells, Incubation, Reagent, etc.); VALUE and DESCRIPTION.
(§10) 1; Cells; 5 uL; white, solid bottom 1536-well Greiner assay plate.
(§11) 2; Compounds; 23 nL; Kalypsis pin tool (Wako USA) equipped with a 1536-well pin head to transfer to the assay plates.
(§12) 3; Incubation; 48 hours; 37C incubation.
(§13) 4; Reagent;5uL; CellTiter Glo (Promega).
(§14) 5; Detector; 425V; Luminescence; Viewlux PerkinElmer. […]
(§15) 1. […] Briefly, the corresponding myeloma cell lines were screened in 1,536-well plates with 500 cells, 5-uL per well for inhibition of cell viability (assessed by measuring ATP levels with CellTiterGlo). […]
(§16) 5. Signal was measured as median relative luminescence units on a ViewLux (PerkinElmer) multiplate reader. […]

[6] = Quantitative High-Throughput drug screen in 47 multiple myeloma cell lines against the NCATS MIPE library collection: KMS28PE_JCRB cell viability assay (AID 1918983); conditions: KMS28PE multiple myeloma viability, CellTiter-Glo ATP, 48 h; further: nearly all actives have a fitted effect of over 35% in size
How it was run: as §1

[7] = Quantitative High-Throughput drug screen in 47 multiple myeloma cell lines against the NCATS MIPE library collection: L363_DSMZ cell viability assay (AID 1918984); conditions: L363 myeloma viability, CellTiter-Glo ATP luminescence, 48 h; series mostly up to 45.8 µM; further: nearly all actives have a fitted effect of over 40% in size
How it was run: as §1

[8] = Quantitative High-Throughput drug screen in 47 multiple myeloma cell lines against the NCATS MIPE library collection: KMS34_JCRB cell viability assay (AID 1918985); conditions: KMS34 myeloma viability, CellTiter-Glo ATP luminescence, 48 h; series mostly up to 45.8 µM; further: nearly all actives have a fitted effect of over 40% in size
Excerpt: as §2, §3, §4, §5, §6, §7, §8, §9, §10, §11, §12, §13, §14, §15, §16

[9] = Quantitative High-Throughput drug screen in 47 multiple myeloma cell lines against the NCATS MIPE library collection: OCIMY7_PLB cell viability assay (AID 1918987); conditions: OCI-MY7 myeloma viability, CellTiter-Glo ATP, 48 h; further: nearly all actives have a fitted effect of over 65% in size
How it was run: as §1

[10] = Quantitative High-Throughput drug screen in 47 multiple myeloma cell lines against the NCATS MIPE library collection: OPM1_PLB cell viability assay (AID 1918989); conditions: CellTiter-Glo, 48 h; series mostly up to 45.8 µM; further: nearly all actives have a fitted effect of over 40% in size
How it was run: as §1
Potency means the concentration at half of the fitted maximal effect.

COc1ccc(C(=O)N2CCCC2=O)cc1
active: Potency [1] 296 nM | Potency [3] 662 nM
inactive: Potency [2] | viability [4] 101%

C[C@@H]1C[C@@H]([C@H](O)CC2CC(=O)NC(=O)C2)C(=O)[C@@H](C)C1
active: Potency [1] 4180 nM | Potency [2] 1660 nM | Potency [5] 118 nM | Potency [6] 1180 nM | Potency [7] 743 nM | Potency [8] 118 nM | Potency [9] 2640 nM | Potency [3] 1660 nM | Potency [10] 833 nM | Potency [4] 296 nM

O=C(O)c1nn(Cc2ccc(Cl)cc2Cl)c2ccccc12
inactive: Potency [2] | Potency [5] | Potency [7] | Potency [8]

COC(=O)C1=CCCN(C)C1
inactive: Potency [2] | Potency [5] | Potency [7] | Potency [8] | Potency [10]
